This excerpt belongs to a sample that is enriched for hits.
Shiga toxin inh – inhibitors of Shiga toxin in Vero cells. inhibition, % at 38.7 µM. Vero cells, Shiga toxin protein synthesis inhibition reporter. AID 2315. 9.2% of 290,000 active; in the data active means inhibition mostly above about 28%, no sharp cut-off; inactive means mostly below about 43%; further: 0% is about no effect
LmPK inh – LmPK (Leishmania mexicana) enzyme inhibition; Q27686; purified LmPK, Kinase-Glo ATP luminescence, 1 h; Potency, µM (highest dose often 57.5 µM), without a hit: at the highest dose activity change, negative = inhibition, hits mostly inhibitors; 0.37% of 290,000 active; AID 1721; further: potency means the concentration at half of the fitted maximal effect; on the % scale 0 is the no-effect control and ±100 the full control effect
Target sequence (Q27686 whole entry, looked up): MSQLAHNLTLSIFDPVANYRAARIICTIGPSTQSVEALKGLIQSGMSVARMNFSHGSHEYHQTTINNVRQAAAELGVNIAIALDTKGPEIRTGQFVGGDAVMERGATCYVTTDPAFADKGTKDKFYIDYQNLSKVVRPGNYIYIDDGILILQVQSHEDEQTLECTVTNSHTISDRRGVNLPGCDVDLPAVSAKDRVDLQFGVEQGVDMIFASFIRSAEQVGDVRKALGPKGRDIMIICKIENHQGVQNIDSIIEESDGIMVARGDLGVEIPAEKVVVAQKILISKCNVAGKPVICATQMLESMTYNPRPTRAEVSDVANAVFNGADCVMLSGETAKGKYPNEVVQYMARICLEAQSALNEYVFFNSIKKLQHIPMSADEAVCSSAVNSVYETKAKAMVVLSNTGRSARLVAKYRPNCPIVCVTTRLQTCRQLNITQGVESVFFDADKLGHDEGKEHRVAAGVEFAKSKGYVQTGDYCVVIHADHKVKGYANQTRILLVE
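Pyruvate kinase activity monitored as ATP production (luciferase luminescence). Conditions: 0.1 nM enzyme, 0.5 mM PEP, 0.1 mM ADP, 1 h, RT; normalized against uninhibited and no-enzyme wells.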
Sm TGR inh – S. mansoni TGR enzyme inhibition. 3% of 360,000 active. Potency, µM (titrated, usually from 114 µM), inactives show top-dose activity change, negative = inhibition, usual class: inhibitors. purified TGR, DTNB reduction, TNB absorbance 405 nm; further: potency means the concentration at half of the fitted maximal effect; on the % scale 0 is the no-effect control and ±100 the full control effect; nearly all actives have a fitted effect of over 60% in size
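Kinetic colorimetric format: TGR-catalysed, NADPH-driven DTNB reduction monitored via TNB absorbance. Enzyme dispensed at 20 nM; compound exposure 15 min at room temperature before reaction start.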
Giardia FBPA inh – inhibitors of Giardia lamblia fructose-1,6-bisphosphate aldolase; AID 2451; A8B2U2; 0.71% of 290,000 active; purified Giardia FBPA; Potency, µM (titrated, usually from 59.6 µM), for inactives: at the top dose activity, negative = inhibition, actives largely listed as inhibitors; further: potency means the concentration at half of the fitted maximal effect; on the % scale 0 is the no-effect control and ±100 the full control effect; nearly all actives have a fitted effect of over 55% in size
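40 nM FBPA preincubated 10 min at RT with compound (up to 57.5 uM final), then substrate plus GAPDH/TPI/NAD/arsenate coupling and diaphorase/resazurin added. Fluorescence read after 20 min at RT, 525/598 nm.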
Tb PYK inh – blocks Trypanosoma brucei pyruvate kinase; Potency, µM (doses to about 76.8 µM), inactives show at the top dose activity, negative = inhibition, actives largely listed as inhibitors; 0.12% of 410,000 active; TbPYK enzyme, Kinase-Glo Plus ATP luminescence, 45 min; AID 624173; Q57TT1; further: potency means the concentration at half of the fitted maximal effect; on the % scale 0 is the no-effect control and ±100 the full control effect; nearly all actives have a fitted effect of over 50% in size
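Quantitative HTS: titrated library compounds versus trypanosomal pyruvate kinase in TEA buffer (pH 7.2) containing KCl, MgCl2, BSA and Tween-20. Reactions were initiated with ADP, 130 uM final. Kinase-Glo Plus luminescence was read after 45 min at RT.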
Cycloheximide cs – affects cycloheximide protein synthesis inhibition readout, counter-screen; max response, %; cell reporter, cycloheximide protein synthesis inhibition counterscreen; AID 2314; 12% of 300,000 active; in the data active means max response mostly above about 13%, no sharp cut-off; inactive means mostly below about 14%; further: read at 38.3 µM for the half of the compounds with a filed dose; 0% is about no effect
The depositor's hits bear a star; i = inactive; ? = inconclusive; · = no result shown; + = active, no number; [ ] = remark or other dose. Unless noted, the call rests on the fitted dose curve; in most records, active means well fitted curve in the direction sought with a large enough effect; inconclusive means small, poorly fitted or top-dose-only effect, or another doubt; inactive means no such curve, though single readings can be large; an effect the other way counts as inactive or inconclusive.

SMILES	Shiga toxin inh	LmPK inh	Sm TGR inh	Giardia FBPA inh	Tb PYK inh	Cycloheximide cs
O=c1[nH]c(=O)n(Cc2ccco2)c(O)c1/C=N/N1CCCCCC1	4.7	0.6%	-4.6%	-2.6%	0.5%	-1.9
CN(C)C(=O)c1ccc(-c2cc(NCc3ccccc3)ncn2)cc1	·	·	·	0.1%	·	·
O=C(NCc1ccccc1Cl)c1ccc(NC(=O)c2nsc3ccccc23)cc1	·	·	-1.7%	·	-3.5%	·
COc1cccc2c1OC(=O)CC2c1ccc(C)cc1 (stereo not drawn)	i	·	·	28.5%[89.2 µM]	·	5.8
CCN(CC)C(=O)Oc1ccc2ccccc2c1Cl	80.0*	2.0%	-10.3%	-1.0%	1.1%	43.1*
O=C(NCCc1ccc(Cl)cc1)C(=O)NCC(c1ccco1)S(=O)(=O)c1cccs1 (stereo not drawn)	·	·	39.8µM*	·	1.1%	·
CCOC(=O)C1(Cc2ccc(OC)cc2)CCN(C(=O)CCN2CCCC2=O)CC1	18.7	-0.9%	4.8%	-0.1%	1.2%	16.9*
CC(C)(C)OC(=O)NC(NC(=O)OCC1c2ccccc2-c2ccccc21)C(=O)O (stereo not drawn)	-3.1	·	·	-25.3%	·	-4.2
Cc1nn(C)c(C(=O)Sc2cccc(Cl)c2)c1[N+](=O)[O-]	7.6	2.8%	1.41µM*	-1.1%	0.9%	14.3
CCC1CO/C(=C(\C(Cl)=C(Cl)Cl)[N+](=O)[O-])N1Cc1ccc(Cl)nc1 (stereo not drawn)	15.4	-0.2%	0.0%	-22.1%	-5.1%	-3.3
Cc1cccc(N=C2NC(=O)/C(=C/c3cccnc3)S2)c1	17.3	8.8%	0.3%	1.5%	6.7%	0.7
Cc1cccn2cc(-c3cc4ccccc4oc3=O)nc12	110.5*	-17.8%	-3.2%	10.6%	-5.9%	53.4*
Cc1ccc2cc(/C=C(\C#N)C(N)=O)c(N3CCCCC3)nc2c1	13.1	3.0%	-14.6%	-0.6%	-4.0%	1.5
CC(=O)Nc1ccc(NC(=O)C2(c3cccs3)CCOCC2)cc1	·	·	3.5%	·	-0.9%[15.4 µM]	·
CN(C)c1ccc(NC(=O)CCN2C(=O)c3cccc([N+](=O)[O-])c3C2=O)cc1	22.9	-1.8%	-14.0%	0.4%	-18.2%	15.5*
Cc1cc(N2CCN(c3ccccc3)CC2)nc(-c2ccccc2)n1	19.3	3.4%	3.8%	0.3%	-2.6%	-1.3
CCOC(=O)C1(CCc2ccccc2)CCN(C(=O)c2cnc(C)cn2)CC1	83.2*	2.9%	-6.4%	5.0%	5.9%	28.6*
NC(=O)NCC(N)C(=O)O (stereo not drawn)	·	·	·	-5.7%	·	·
CCCCN(C)c1c(C)nc2ccc(C(=O)N(C)CCN(C)C)cn12	·	·	·	·	1.3%	·
CCOC(=O)C1C(=O)C(C(=O)OCC)C(c2cccnc2)NC1c1cccnc1 (stereo not drawn)	7.6	2.2%	25.1µM*	-2.9%	-12.8%	1.8
c1n[nH]c(SCCCCSc2ncn[nH]2)n1	-14.0	3.9%	-23.4%	-27.0%	2.5%	-6.6
COc1ccc(NC(=O)Nc2cccc(-c3cn4cccnc4n3)c2)cc1	·	·	-19.3%	·	-4.2%	·
CCN(CC)S(=O)(=O)c1ccc2c(c1)N(CC(=O)NCCCN1CCN(c3cc(C)ccc3C)CC1)C(=O)CO2	·	·	6.2%	·	0.1%	·
O=C(c1ccco1)N1CCN(C2CC(=O)N(c3ccc(F)c(Cl)c3)C2=O)CC1 (stereo not drawn)	-2.4	-0.4%	20µM*	-1.5%	-12.6%	-2.6
C=C1CC(C(=O)N/N=C/c2ccccc2)C1	41.2*	-6.5%	2.9%	-1.9%	0.1%	40.0*
SMILES	Shiga toxin inh	LmPK inh	Sm TGR inh	Giardia FBPA inh	Tb PYK inh	Cycloheximide cs
N#Cc1cnc(SCCc2ccccc2)nc1N	39.5*	-8.9%	-10.0%	-7.1%	-8.5%	24.1*
CSc1nc2ccc(NC(=O)C3=NNC(=O)CC3)cc2s1	46.6	-3.0%	-5.7%	-6.4%	2.0%	16.5*
Cc1ccc(S(=O)(=O)NCC23C=CC(O2)C2C(=O)N(c4ccccc4)C(=O)C23)cc1 (stereo not drawn)	-9.6	9.6%	3.16µM*	0.4%	-16.8%	12.2
Cc1cc2c(s1)c1cnn(Cc3ccccc3F)c(=O)c1n2C(C)C	-5.8	·	·	·	·	16.2
Cc1c(C(=O)Nc2ccccc2)c2ccc(C(F)(F)F)cc2n1O	·	·	·	·	-6.7%	·
Cc1cccc(C=CC(=O)c2ccccc2)c1	·	·	·	·	10.2%	·
O=C(NNC(=S)NC(=O)c1ccco1)c1ccc(NC(=O)c2ccccc2)cc1	-9.4	11.4%[11.5 µM]	-5.0%	26.1%	2.2%	-8.1
C/C(Cn1nc([N+](=O)[O-])cc1C)=N\NC(=O)c1ccc(C(C)(C)C)cc1	-6.8	15.9%	-3.7%	-11.7%	2.9%	-2.8
COc1cc(/C=C/C(=O)OC2CC3CCC2(C)C3(C)C)ccc1O (stereo not drawn)	22.7	2.4%	-23.0%	-10.5%	-6.1%	14.3*
CSc1ccc(/C=N/Nc2nc(C)cc(C)n2)cc1	33.2*	-6.7%	5.0%	-11.2%	-2.0%	41.7*
CCOC(=O)c1cnc(SCC(=O)N2CCN(c3ccccc3)CC2)nc1N	-6.9	-1.6%	-3.0%	1.9%	-8.0%	10.8
Cc1ccc2oc(-c3ccccc3)c(O)c(=O)c2c1	·	·	·	7.9%	·	·
C(=N\Nc1ncnc2nc[nH]c12)/c1cccs1	111.0*	-24.5%	-3.2%	-1.9%	-3.1%	40.8*
O=[N+]([O-])/C(=C\Nc1ccccc1)S(=O)(=O)c1ccccc1	-17.9	3.2%	39.8µM*	-12.8%	-3.9%	-1.0
Cc1cc(Br)c(NC(=O)COC(=O)C2CCCCC2)c(Br)c1	·	·	·	·	-2.3%	·
O=C(NCCC1=CCCCC1)c1ccc(Cl)c(S(=O)(=O)N2CCOCC2)c1	+	0.6%	1.5%	-3.1%	-7.0%	11.7
Oc1ccc(NCc2ccccc2OCc2ccccc2)cc1	3.9	-1.3%	14.1µM*	?	?	6.7
O=C(Nc1nc2ccsc2c(=O)s1)c1ccc(Cl)cc1	88.2*	-11.2%	-6.2%	2.4%	-7.0%	30.1*
Cc1ccc(C(=O)Cn2c(=N)n(N)c3ccccc32)cc1	81.1*	-0.7%	10.0%	-4.6%	2.1%	46.2*
CCOC(=O)CSc1nnc(CSc2nc(C)cc(C)n2)n1Cc1ccco1	-51.3	12.2%	44.7µM*	0.6%	-12.1%	-1.1
CC(C)(C)c1ccc(C(=O)N2CCC(c3nc4ccccc4o3)CC2)cc1	·	·	1.0%	·	2.9%	·
Nc1c(C(=O)Nc2ccccc2)sc2nc(-c3cccnc3)ccc12	70.2*	2.4%	6.9%	?	·	49.0*
Cc1ccc(N2C(=O)c3ccccc3C2=O)cc1	91.2*	3.0%	-0.7%	4.4%	0.2%	40.8*
